# Screens: PubChem, several laboratories
# SKN-1 block: blocks SKN-1 activity in C. elegans; C. elegans VP596 Pgst-4::GFP/RFP ratio, acrylamide-induced, 24 h; inhibition, % at 21.8 µM; 360,000 tested, 0.49% active; AID 624304;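 active = interference check ratio from 0.5 to 1.5 plus GFP to RFP signal ratio inhibition reaching or exceeding a fixed threshold, cut at about 30% in these data, passing the limit was not always enough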
# NadD inh: inhibitors of Staphylococcus aureus NadD | purified NadD enzyme, colorimetric absorbance read-out | inhibition, % at 20 µM | AID 602399 | 360,000 tested, 0.78% active; in the data active = inhibition above about 26%
# esBAF inh: SWI/SNF esBAF complex inhibition; AID 602393; reporter increase, % at 12.5 µM; mouse ES cells, Bmi1-luciferase knock-in reporter, 24 h; 100% = twice the neutral-well signal; 350,000 tested, 2% active; in the data active = activation above about 40%;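 also: a rise in the Bmi1 reporter signal indicates esBAF inhibition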
# GRIN3A LBD mod: modulates the human NR3A ligand-binding domain. AID 1259313. Tm shift relative to glycine control, % at 25 µM. NR3A LBD differential scanning fluorimetry, Tm shift; 0% = protein alone, 100% = glycine-bound protein. 340,000 tested, 2.5% active;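 active = melting temperature shift of at least 10% of the positive control shift, at one fixed dose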
# Vif imaging: inhibitors of HIV Vif | AID 602346 | inhibition, % at 7.49 µM | HEK293T cells, Vif self-association by quenched fluorescence, imaging, 24 h | 340,000 tested, 0.35% active; in the data active = inhibition above about 50%, passing the limit was not always enough
# SMARCA2 act: increases SMARCA2 function in MMTV reporter cells; 370,000 tested, 1% active; MG213 cells, MMTV-luciferase reporter, dexamethasone, overnight; activation, % at 9.1 µM; AID 652017; in the data active = activation above about 7.8%
# Numbers stand for hits; . = inactive; / = no result given. Rows were chosen to be rich in hits. Some 5.2% of all compounds tested hit in one or more screens of this group.
SMILES,SKN-1 block,NadD inh,esBAF inh,GRIN3A LBD mod,Vif imaging,SMARCA2 act
O=C(CCS(=O)(=O)c1ccccc1)Nc1ccc(-c2nc3ccccc3s2)c(O)c1,.,.,/,15,.,.
Nc1ccccc1-n1nc2ccc3ccccc3c2n1,.,.,40.6,/,.,.
O=C(COC(=O)CCC1CCCCC1)Nc1ccc(OC(F)F)cc1,.,.,.,.,/,.
Cc1cc(C)cc(C(=O)N2CC(=O)Nc3ccccc32)c1,.,.,/,.,.,.
Cc1ccc(N2C(=O)C(Cl)=C(NCCO)C2=O)c(C)c1,.,.,.,361,.,.
CO[C@@H]1CN(C)C(=O)c2cc(NC(=O)C3CC3)ccc2OC[C@H](C)N(CC2CCCC2)C[C@@H]1C,/,/,.,/,/,/
Fc1cccc(/C=N/NC(=S)Nc2ccccc2Cl)c1,.,.,/,.,.,.
S=c1nc(Cc2ccccc2)[nH]c2ccccc12,.,.,.,.,68,.
Fc1ccc(-c2nc3nc4ccccc4nc3n2Cc2ccco2)cc1,.,.,64,21,.,.
O=C(N/N=C/c1ccc(O)cc1)Nc1cccc2nsnc12,.,.,/,17,.,.
Clc1ccc(-n2ncc3c(NCc4cccnc4)ncnc32)cc1Cl,.,.,65.1,.,.,.
CO[C@@H]1CN(C)C(=O)c2ccc(NC(=O)Nc3ccc4c(c3)OCO4)cc2OC[C@H](C)NC[C@H]1C,/,/,93,/,/,/
C[C@@H]1CN([C@H](C)CO)S(=O)(=O)c2ccc(-c3cccnc3)cc2O[C@@H]1CN(C)Cc1ccncc1,/,/,.,/,/,/
Clc1ccccc1CSc1nnc(-c2ccncc2)o1,.,.,49,.,.,.
Cc1ccc(NC(=O)C2CCCC2)cc1Cl,.,.,.,.,.,.
O=C(c1ccccc1)c1c[nH]c2cc3c(cc2c1=O)OCCO3,47,.,.,.,.,.
C[C@H](CO)N1C[C@H](C)[C@H](CN(C)C(=O)Nc2ccc(F)cc2)Oc2ncc(C#CC3CC3)cc2C1=O,/,/,.,/,/,/
Cc1cc(C)c(S(=O)(=O)N2CCCC2)c(C)c1,.,.,.,.,.,.
COc1ccc(-c2nc(CS(=O)(=O)CC(=O)Nc3ccc(Cl)cc3)c(C)o2)cc1,.,.,66.4,.,.,.
COc1ccc2oc(=N)c(C(=O)Nc3ccccc3Cl)cc2c1,.,.,56,.,.,.
Cc1cccc(/C(N)=N/OC(=O)c2ccc(Cl)cc2Cl)c1,.,.,/,.,.,.
C[C@H](CO)N1C[C@H](C)[C@@H](CN(C)Cc2ccc(C(=O)O)cc2)Oc2ccc(NC(=O)C3CC3)cc2CC1=O,/,/,.,/,/,/
COc1cccc(/C=N/NC(=O)C(=O)N/N=C/c2cccc(OC)c2O)c1O,.,.,/,.,.,.
Cc1cc(C(=O)Nc2cccc3c2O[C@H](CN(C)Cc2ccc(Oc4ccccc4)cc2)[C@@H](C)CN([C@H](C)CO)C3=O)n(C)n1,/,/,.,/,/,/
COc1c(Cl)cccc1-c1cn2ccc(C)cc2n1,.,.,/,11,.,.
SMILES,SKN-1 block,NadD inh,esBAF inh,GRIN3A LBD mod,Vif imaging,SMARCA2 act
COc1cc(C=NNc2ccc(S(=O)(=O)Nc3ccccc3C(=O)O)cc2[N+](=O)[O-])ccc1O,.,.,.,19,.,.
CCOc1ccc(NC(=O)CC2C(=O)N(c3ccc(OC)cc3)C(=S)N2Cc2ccccn2)cc1 (stereo not given),.,.,.,.,.,.
NS(=O)(=O)c1ccc(NC(=O)c2ccc(S(=O)(=O)N3CCOCC3)o2)cc1,.,.,/,.,.,.
Cc1nn(C)c(C(=O)Nc2ccc3c(c2)OCO3)c1[N+](=O)[O-],.,.,.,.,.,.
C[C@@H]1CN([C@@H](C)CO)C(=O)c2cc(NS(C)(=O)=O)ccc2O[C@@H](C)CCCCO[C@H]1CN(C)C,/,/,.,/,/,/
CC1=NN(c2ccccc2)C(c2ccco2)C1 (stereo not given),.,.,.,.,.,.
COc1cccc(S(=O)(=O)Nc2ccc3c(c2)OC[C@@H](C)NC[C@@H](C)[C@@H](OC)CN(C)C3=O)c1,/,/,.,/,/,/
Cc1csc(Nc2nc(N)c(C(=O)Nc3cc(Cl)ccc3F)o2)n1,.,.,.,22,.,.
